Test results: PubChem BioAssay (NCI)
About 83,000 compounds went through this panel and 20% of them were active in at least one assay; those are over-represented in the sample as a whole.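 A percent growth of 40 corresponds to 60% growth inhibition; 0 means no net growth; -100 means all cells died. Active threshold: below 10.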 The source made the active and inactive calls.

How the values were obtained:
Experiment in all cases: NCI-60 one-dose screen, 48 h (100 = growth as untreated, 0 = no growth, -100 = all killed)
HT29 colon = conditions: 10 µM unless noted
SNB-75 CNS = conditions: 10 µM unless noted
SNB-19 CNS = conditions: 10 µM unless noted
U251 CNS = conditions: 10 µM unless noted
PC-3 prostate = conditions: 10 µM unless noted
SK-MEL-5 melanoma = conditions: 10 µM unless noted
UACC-62 melanoma = conditions: 10 µM unless noted
LOX IMVI melanoma = conditions: 10 µM unless noted
SK-MEL-28 melanoma = conditions: 10 µM
SK-MEL-2 melanoma = conditions: 10 µM unless noted
EKVX NSCLC = conditions: 10 µM unless noted
SN12C renal = conditions: 10 µM unless noted
UO-31 renal = conditions: 10 µM unless noted
TK-10 renal = conditions: 10 µM unless noted
ACHN renal = conditions: 10 µM unless noted
CAKI-1 renal = conditions: 10 µM unless noted
A498 renal = conditions: 10 µM unless noted
CCRF-CEM leukemia = conditions: 10 µM unless noted
MOLT-4 leukemia = conditions: 10 µM unless noted
SR leukemia = conditions: 10 µM unless noted

Measured: growth

COc1cc(/C=C/C(=O)c2ccc(Nc3nc(NCCO)nc(N4CCOCC4)n3)cc2)cc(OC)c1OC
inactive: SNB-75 CNS 10.4% | SNB-19 CNS 30.5% | U251 CNS 14.6% | PC-3 prostate 31% | SK-MEL-5 melanoma 10.5% | LOX IMVI melanoma 11.1% | SK-MEL-28 melanoma 48.4% | SK-MEL-2 melanoma 50.6% | EKVX NSCLC 21.7% | SN12C renal 16.3% | UO-31 renal 25.4% | TK-10 renal 35.3% | ACHN renal 23.3% | CAKI-1 renal 23.6% | SR leukemia 17.4%
active: HT29 colon 5.79% | UACC-62 melanoma -31.7% | A498 renal 2.25% | CCRF-CEM leukemia 3.64% | MOLT-4 leukemia 0.216%

Nc1no[n+]([O-])c1-c1nnc2c(n1)-c1ccccc1C2=O
active: MOLT-4 leukemia 5.49% | SR leukemia 3.68%
inactive: HT29 colon 57.1% | SNB-75 CNS 95% | SNB-19 CNS 84.5% | U251 CNS 88% | PC-3 prostate 33.6% | SK-MEL-5 melanoma 19.7% | UACC-62 melanoma 64.3% | LOX IMVI melanoma 27.5% | SK-MEL-28 melanoma 81.4% | SK-MEL-2 melanoma 86.9% | EKVX NSCLC 63.8% | SN12C renal 15.6% | UO-31 renal 37% | TK-10 renal 151% | ACHN renal 16% | CAKI-1 renal 72.4% | A498 renal 91% | CCRF-CEM leukemia 35.5%

COC(=O)/C(=C\c1c(-c2ccccc2)[nH]c2ccccc12)S(C)(=O)=O
active: HT29 colon 8.37% | SNB-75 CNS -4.33%
inactive: SNB-19 CNS 37.6% | U251 CNS 26.4% | PC-3 prostate 25.6% | SK-MEL-5 melanoma 14.3% | UACC-62 melanoma 37.1% | LOX IMVI melanoma 45.1% | SK-MEL-28 melanoma 36.1% | SK-MEL-2 melanoma 39.1% | EKVX NSCLC 58% | SN12C renal 59.4% | UO-31 renal 41.5% | TK-10 renal 67.2% | ACHN renal 56.8% | CAKI-1 renal 46.4% | A498 renal 29% | MOLT-4 leukemia 25.6% | SR leukemia 45.1%

COc1cccc(C(=O)Cn2cc(/C=C(\C#N)S(=O)(=O)c3ccccc3)c3ccccc32)c1
inactive: HT29 colon 111% | SNB-75 CNS 92.6% | SNB-19 CNS 95.4% | U251 CNS 103% | PC-3 prostate 109% | SK-MEL-5 melanoma 92.4% | UACC-62 melanoma 87.5% | LOX IMVI melanoma 94.8% | SK-MEL-28 melanoma 112% | SK-MEL-2 melanoma 85.9% | EKVX NSCLC 114% | SN12C renal 83.7% | UO-31 renal 70.4% | TK-10 renal 106% | ACHN renal 111% | CAKI-1 renal 118% | MOLT-4 leukemia 103% | SR leukemia 99.4%
active: A498 renal -75.9%

Cc1cccc2c(=O)c3c(sc12)c(N1CCNCC1)nc1ccccc13
inactive: SNB-75 CNS 50% | SNB-19 CNS 82.6% | U251 CNS 59.9% | PC-3 prostate 69.9% | SK-MEL-5 melanoma 80.2% | UACC-62 melanoma 89.9% | LOX IMVI melanoma 10.3% | SK-MEL-28 melanoma 80.1% | SK-MEL-2 melanoma 98.2% | EKVX NSCLC 68.9% | SN12C renal 69.8% | UO-31 renal 36.7% | TK-10 renal 86.3% | ACHN renal 46% | CAKI-1 renal 54.8% | CCRF-CEM leukemia 62.4% | MOLT-4 leukemia 33.8%
active: HT29 colon 6.4% | SR leukemia -17%

CCCN1CCN(c2ccc3nc(-c4ccc5nc(-c6cc(OC)ccc6OC)[nH]c5c4)[nH]c3c2)CC1
inactive: SNB-75 CNS 90.9% | SNB-19 CNS 115% | U251 CNS 85.8% | PC-3 prostate 103% | SK-MEL-5 melanoma 99.5% | UACC-62 melanoma 110% | SK-MEL-28 melanoma 99.4% | SK-MEL-2 melanoma 118% | EKVX NSCLC 96.7% | SN12C renal 99.2% | UO-31 renal 85.7% | TK-10 renal 118% | ACHN renal 106% | CAKI-1 renal 106% | MOLT-4 leukemia 77%
active: HT29 colon -23.2% | LOX IMVI melanoma -83.3% | CCRF-CEM leukemia 3.98% | SR leukemia -25.6%

O=Cc1c(OCc2cnnn2CC(=O)Nc2ccc(Br)cc2)ccc2ccccc12
inactive: HT29 colon 97.8% | SNB-75 CNS 72.6% | SNB-19 CNS 90.4% | U251 CNS 90.4% | PC-3 prostate 90.2% | SK-MEL-5 melanoma 93.9% | UACC-62 melanoma 68.4% | LOX IMVI melanoma 79.5% | SK-MEL-28 melanoma 99.9% | SK-MEL-2 melanoma 102% | EKVX NSCLC 82.1% | SN12C renal 92.9% | UO-31 renal 66.3% | TK-10 renal 93.7% | ACHN renal 80.1% | CAKI-1 renal 93.9% | A498 renal 74.4% | CCRF-CEM leukemia 97.4% | MOLT-4 leukemia 93.7% | SR leukemia 95.9%

Cc1cccc2c(=O)c3c(sc12)c(NCCN)nc1ccccc13
active: HT29 colon -54.9% | SNB-19 CNS -2.48% | U251 CNS -77.2% | PC-3 prostate -42.9% | SK-MEL-5 melanoma -22.9% | UACC-62 melanoma -86.6% | LOX IMVI melanoma -92.9% | SK-MEL-28 melanoma -86.1% | SK-MEL-2 melanoma -34.9% | EKVX NSCLC -0.232% | SN12C renal -75.8% | UO-31 renal -77.1% | TK-10 renal -73.7% | ACHN renal -97.6% | CAKI-1 renal -58.4% | CCRF-CEM leukemia -34.5% | MOLT-4 leukemia -59% | SR leukemia -28.3%
inactive: SNB-75 CNS 15.2%

Cc1cccc2c(=O)c3c(sc12)c(NCCCNCCO)nc1ccccc13
active: HT29 colon -24.1% | LOX IMVI melanoma -88.2% | ACHN renal 9.89% | MOLT-4 leukemia -34% | SR leukemia -27.3%
inactive: SNB-75 CNS 23.8% | SNB-19 CNS 64.7% | U251 CNS 28.7% | PC-3 prostate 43.6% | SK-MEL-5 melanoma 59% | UACC-62 melanoma 60.2% | SK-MEL-28 melanoma 32.9% | SK-MEL-2 melanoma 91.2% | EKVX NSCLC 53.5% | SN12C renal 44.6% | UO-31 renal 34.8% | TK-10 renal 49.5% | CAKI-1 renal 24.8% | CCRF-CEM leukemia 15%

Cc1cc2c(c(C)c1Cl)C(=O)/C(=C/c1cccc([N+](=O)[O-])c1)O2
inactive: HT29 colon 95.4% | SNB-75 CNS 102% | SNB-19 CNS 96.8% | U251 CNS 93% | PC-3 prostate 100% | SK-MEL-5 melanoma 96.6% | UACC-62 melanoma 82% | LOX IMVI melanoma 102% | SK-MEL-28 melanoma 102% | SK-MEL-2 melanoma 97.7% | EKVX NSCLC 98.3% | SN12C renal 96.9% | UO-31 renal 96.2% | TK-10 renal 129% | ACHN renal 107% | CAKI-1 renal 91.6% | A498 renal 95.6% | CCRF-CEM leukemia 102% | MOLT-4 leukemia 90.5% | SR leukemia 85.5%

O=c1c2cc(F)ccc2sc2c(NCCN3CCCC3)nc3ccccc3c12
active: MOLT-4 leukemia 5.14%
inactive: HT29 colon 13.9% | SNB-75 CNS 77.6% | SNB-19 CNS 69.2% | U251 CNS 35.7% | PC-3 prostate 61% | SK-MEL-5 melanoma 79.7% | UACC-62 melanoma 38.2% | LOX IMVI melanoma 28.4% | SK-MEL-28 melanoma 71.6% | SK-MEL-2 melanoma 91% | EKVX NSCLC 66.2% | SN12C renal 70.4% | UO-31 renal 45.3% | TK-10 renal 64.8% | ACHN renal 35.6% | CAKI-1 renal 62.8% | A498 renal 26% | CCRF-CEM leukemia 33.5% | SR leukemia 16.7%

CCOC(=O)c1sc(-c2ccc(OS(=O)(=O)C[C@]34CCC(CC3=O)C4(C)C)c(C=O)c2)nc1C
inactive: SNB-19 CNS 18% | PC-3 prostate 25.8% | SK-MEL-5 melanoma 16.8% | UACC-62 melanoma 25% | SK-MEL-28 melanoma 52.6% | SK-MEL-2 melanoma 12.8% | EKVX NSCLC 36.5% | SN12C renal 28.7% | UO-31 renal 29% | ACHN renal 39.8% | CCRF-CEM leukemia 11.7% | SR leukemia 21.2%
active: HT29 colon 6.26% | SNB-75 CNS -2.85% | U251 CNS -9.73% | LOX IMVI melanoma -32.1% | TK-10 renal 5.83% | CAKI-1 renal 0.933% | A498 renal -2.42% | MOLT-4 leukemia 4.72%

CC(=O)O[C@@H]1/C=C/C(=O)N[C@@H](C)CCC/C=C/[C@@H]2CCC[C@H]21
inactive: HT29 colon 110% | SNB-75 CNS 95% | SNB-19 CNS 96.9% | U251 CNS 109% | PC-3 prostate 90.2% | SK-MEL-5 melanoma 101% | UACC-62 melanoma 92.1% | LOX IMVI melanoma 105% | SK-MEL-28 melanoma 129% | SK-MEL-2 melanoma 119% | EKVX NSCLC 116% | SN12C renal 102% | UO-31 renal 93.7% | TK-10 renal 112% | ACHN renal 112% | CAKI-1 renal 98.9% | A498 renal 121% | MOLT-4 leukemia 93.6% | SR leukemia 87.4%

COc1ccc(C2Nc3ncnc(N)c3N=C3c4ccccc4C(=O)C32)cc1 (configuration not stated)
inactive: HT29 colon 98.2% | SNB-75 CNS 71.5% | SNB-19 CNS 82.2% | U251 CNS 90.9% | PC-3 prostate 78% | SK-MEL-5 melanoma 95.6% | UACC-62 melanoma 117% | LOX IMVI melanoma 92.8% | SK-MEL-28 melanoma 113% | SK-MEL-2 melanoma 88.5% | EKVX NSCLC 94.5% | SN12C renal 140% | UO-31 renal 67% | TK-10 renal 123% | ACHN renal 92.4% | CAKI-1 renal 80.1% | A498 renal 99.2% | CCRF-CEM leukemia 97.9% | MOLT-4 leukemia 57.9%
active: SR leukemia 9.71%

COc1ccc(OC)c(NC(=O)/C(C#N)=C/c2ccco2)c1
inactive: HT29 colon 91.8% | SNB-75 CNS 82.2% | SNB-19 CNS 93.8% | U251 CNS 94.2% | PC-3 prostate 89.7% | SK-MEL-5 melanoma 102% | UACC-62 melanoma 86.5% | LOX IMVI melanoma 98.2% | SK-MEL-28 melanoma 104% | SK-MEL-2 melanoma 87.1% | EKVX NSCLC 94% | SN12C renal 101% | UO-31 renal 67.8% | TK-10 renal 114% | ACHN renal 93.6% | CAKI-1 renal 90.4% | A498 renal 101% | MOLT-4 leukemia 78.7% | SR leukemia 74.3%

CN(O)c1nc(N(C)O)nc(N2CCOCC2)n1
inactive: HT29 colon 23.7% | SNB-75 CNS 29.2% | SNB-19 CNS 32.8% | U251 CNS 31.5% | PC-3 prostate 58.9% | SK-MEL-5 melanoma 34.2% | UACC-62 melanoma 29.1% | LOX IMVI melanoma 25.4% | SK-MEL-28 melanoma 61.1% | SK-MEL-2 melanoma 62.6% | SN12C renal 53.7% | UO-31 renal 12.7% | TK-10 renal 16.3% | ACHN renal 17.5% | A498 renal 89.6% | MOLT-4 leukemia 22.1% | SR leukemia 55.6%
active: EKVX NSCLC 5.22% | CAKI-1 renal -11.2% | CCRF-CEM leukemia 5.09%
